According to PubChem BioAssay AID652054 (National Center for Advancing Translational Sciences (NCATS), 2013):
The campaign covered roughly 360,000 compounds. About 9,100 (2.5%) were called active. About 4% were inconclusive and are not listed. Rule as the data show it: active = max response below about -50%; inconclusive = no clear call, values can overlap the other calls; inactive = above that. Many of the other results were omitted from the sample, so actives are more common in it than they were.

Each molecule was assayed against D(3) dopamine receptor (Homo sapiens) (UniProt P35462) (assay: qHTS of D3 Dopamine Receptor Antagonist: qHTS). Details: D3R cells, DiscoveRx beta-arrestin luminescence, antagonist mode; hits give low values.
Sequence of D(3) dopamine receptor (Homo sapiens) (P35462 whole entry, looked up): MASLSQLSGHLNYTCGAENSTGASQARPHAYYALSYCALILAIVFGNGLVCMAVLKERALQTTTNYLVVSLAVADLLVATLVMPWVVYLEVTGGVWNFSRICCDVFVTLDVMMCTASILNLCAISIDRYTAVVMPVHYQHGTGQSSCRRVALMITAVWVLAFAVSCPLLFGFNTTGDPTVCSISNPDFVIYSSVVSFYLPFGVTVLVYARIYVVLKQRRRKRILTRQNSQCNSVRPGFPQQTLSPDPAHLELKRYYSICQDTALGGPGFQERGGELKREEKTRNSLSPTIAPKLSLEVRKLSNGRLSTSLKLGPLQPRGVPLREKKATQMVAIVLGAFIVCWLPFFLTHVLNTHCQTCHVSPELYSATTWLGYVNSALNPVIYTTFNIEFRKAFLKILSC
Procedure, shortened: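 Cells expressing the human receptor were seeded at 1500 cells/well, incubated overnight at 37 degrees C in 5% CO2, then exposed to library compounds with dopamine controls for 90 minutes at 37 degrees C before luminescent detection.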
% is scaled to controls: 0 for no effect and ±100 for the full control effect.

Max response, negative = inhibition, inactive:
COc1cccc(C(NC(C)=O)c2nc(-c3ccccc3OC)cs2)c1 (centres undefined) 0%
Clc1cccc(Cc2c(-c3cccc(Cl)c3)nc3ccc(Cl)cn23)c1 33.1%
CCC(C(=O)NCc1ccccc1)n1c(Cc2cc(F)cc(F)c2)nc2ccccc21 (centres undefined) 1.57%
CCCCCCNC(=O)O[C@H]1CN(C(=O)OC(C)C)N(C(=O)OC(C)C)[C@@H]2CN(S(=O)(=O)c3ccc(C)cc3)C[C@]12O 1.36%
O=C(COC(=O)c1ccccc1)c1ccc2c(c1)OCCO2 -5.24%
O=C(NCc1nnnn1-c1ccc(Cl)cc1)c1ccc2c(c1)OCO2 -11.2%
Cc1ccc(CN2CCN(Cc3ccc(OCCO)cc3)CC2CCO)o1 (centres undefined) 4.23%
O=C(CCc1ccc(O)cc1)NN=Cc1cc(Br)ccc1O -3.37%
COc1ccc(OCC(=O)Nc2ccc(N3CCC(C)CC3)cc2)cc1 -0.541%
COc1ccc(NC(=O)C2(C)Cc3c(-c4cccc(NC(C)=O)c4)ccnc3O2)cc1OC (centres undefined) 17.2%
Cc1cc(OC(C)C(=O)NC2CC(C)(C)NC(C)(C)C2)c2c(C)cc(=O)oc2c1 (centres undefined) 7.98%
O=C(Nc1cccc(Cc2ccccc2)c1)Nc1ccc2nc([C@@H]3O[C@H](CO)[C@@H](O)[C@H](O)[C@H]3O)[nH]c2c1 32.8%
CCOC(=O)C1=CC[C@@H](c2ccccc2)N(S(=O)(=O)c2ccc(C)cc2)[C@H]1c1cccc(OC)c1 11.2%
Cc1cc2nc(-c3ccc(F)cc3)c(Cc3ccsc3)n2c(C)c1Br 28.2%
CCc1nc2ccc(C(=O)NC3CCN(Cc4ccccc4)CC3)cn2c1N(C)CCN1CCOCC1 14%
Fc1cccc(Cc2c(-c3cccc(Cl)c3)nc3ccc(Br)cn23)c1 12.6%
C[C@@H]1CN([C@@H](C)CO)C(=O)c2cc(NS(C)(=O)=O)ccc2O[C@@H](C)CCCCO[C@H]1CN(C)C(=O)Nc1ccc2c(c1)OCO2 -18.4%
Cc1ccc(S(=O)(=O)N/N=C\c2cc3c(cc2[N+](=O)[O-])OCO3)cc1 -4.05%
O=C(COc1ccc(Cl)cc1)NCCC1=CCCCC1 -11.2%
O=C(COc1cc2oc(=O)c3c(c2cc1Cl)CCC3)NCCCN1CCOCC1 -19%
Cc1cc(OCCCN2CCN(Cc3ccccc3)CC2)ccc1[N+](=O)[O-] -14.9%
CC1(C(=O)NCc2ccc(F)c(F)c2)Cc2c(-c3ccc4c(c3)OCO4)ccnc2O1 (centres undefined) 19.2%
Cc1ccc(CNS(=O)(=O)CCNC(=O)c2ccccc2)cc1 18.2%
Cc1ccc(F)c(S(=O)(=O)NC(=O)C2(C)CCN2C(=O)c2ccco2)c1 (centres undefined) 0%
Clc1ccccc1Nc1nc(NCc2cccs2)nc2ccsc12 31.9%
CC1(C)CN(CCc2ccccc2)C(=O)[C@H]1CC(=O)Nc1ccc(Br)cc1 -16%
CCNC(=O)C1(C)CCCN1C(=O)c1ccc(N(C)C)cc1 (centres undefined) 6.44%
CCc1ccc(N(CC)c2ncnc3nc[nH]c23)cc1 -11.5%
CC(C)C[C@H]1CNC(=O)C(=O)N1C[C@H]1CCCN1C[C@H](Cc1ccc(O)cc1)N1C[C@H](CC(C)C)N(CC2CCCCCC2)C(=O)C1=O 30.9%
CC(=O)Nc1ccc(NC(=O)COc2ccccc2C(=O)Nc2cccc(Cl)c2Cl)cc1 -0.418%
CC(=O)c1cc2c(cc1NC(=O)Cn1nc(-c3ccc(F)cc3)ccc1=O)OCO2 -11.4%
O=C(CCN1CCCO1)N1CCCC(N2CCN(c3cccc(C(F)(F)F)c3)CC2)C1 (centres undefined) -5.11%
CC1(C)Cc2ccccc2-c2nc(CN3CCOCC3)[nH]c(=O)c21 8.19%
Cc1ccc(C(=O)NC(C)C(c2cccs2)N2CCOCC2)cc1C (centres undefined) -24.7%
CC(=O)c1cccc(-c2cnc3c(NC=O)cc(-c4ccccc4Oc4ccccc4)cn23)c1 31%
O=C(Cc1ccc(-n2c(=O)[nH]c3ccccc3c2=O)cc1)N1CCN(c2cccc(Cl)c2)CC1 36.6%
CN(CCO)C(=O)c1nc[nH]c1C(=O)N(C)Cc1ccccc1 -16.2%
O=C(CSC(=S)N1CCOCC1)c1ccccc1 -4.48%
CCOc1ccc(CN2CCN(Cc3ccc4cc(F)ccc4n3)CC2CCO)cc1 (centres undefined) -27.2%
COc1ccc2c(c1)CCCO[C@]21O[C@H](CCO)C[C@H](O)[C@H]1O -5.1%
COc1ccccc1C1=CC(=O)C[C@H](c2ccc(F)cc2)C1 -18.2%
O=C(NCCN1CCOCC1)C1CCN(S(=O)(=O)c2ccccc2)CC1 31.8%
O=C(NC(=O)c1ccccc1)Nc1ccccc1O -13.1%
CCCCN(C(C)=O)c1ccc2c(c1)C1CC2CCN1Cc1ccccc1 (centres undefined) -22%
FC(F)(F)c1ccccc1Cc1c(-c2ccccc2)nc2c3ccccc3ccn12 -14.4%
Cc1ccc(OCC(=O)Oc2ccccc2[N+](=O)[O-])cc1 0.0069%
CCOC(=O)c1c(S(=O)(=O)NCC(=O)Nc2ccc(C)cc2)c(C)n(C)c1C -0.327%
CC(C)(C)C(=O)NNC(=O)c1ccc(Oc2cc(Cl)cc(Cl)c2)o1 19.5%
Cc1ccc(S(=O)(=O)N[C@H]2CCC[C@@H]2O)cc1 -12.4%
COc1cccc(NC(=O)[C@H](Cc2c[nH]c3ccccc23)NC(=O)[C@@H]2Cc3ccccc3CN2)c1 0%
COc1cc(C(O)c2nc(-c3cccc(C(=O)O)c3)cs2)ccc1F (centres undefined) 5.94%
COc1ccc(C(CNC(=O)c2cc(S(=O)(=O)Nc3cccc(C)c3)ccc2C)N2CCCC2)cc1 (centres undefined) -25.7%
O=C(c1ccco1)N1CCN(CCOc2ccccc2)CC1 -16.8%
CC1CN(c2nc(Nc3ccccc3)nc(N)c2[N+](=O)[O-])CC(C)O1 (centres undefined) 14.2%
COc1ccc(OC)c(C(c2nnnn2C(C)(C)C)N2CCc3ccccc3C2)c1 (centres undefined) -1.6%
COc1cc2ccc(C(C)=O)c(O)c2cc1OC -9.5%
Cc1cccc(CN2CCN(C3CN(Cc4ccccc4)S(=O)(=O)C3)CC2)c1 (centres undefined) -8.28%
CCC(c1nnnn1-c1ccc2c(c1)OCCO2)N1CCN(c2ccc(C(F)(F)F)cn2)CC1 (centres undefined) 4.77%
O=C(NCC1CCC(C(=O)O)CC1)OCc1ccccc1 (centres undefined) 22%
N#Cc1ccc(CN2CCN(CC(=O)Nc3ccccc3C(=O)NC3CC3)CC2)cc1 1.04%
COc1ccc(NC(=O)CN2C(=O)NC(C)(c3ccccc3)C2=O)cn1 (centres undefined) 28.1%
COC(=O)[C@@]1(Sc2ccc(C)cc2)CC(=O)N(c2cccc(SC)c2)[C@@H]1c1ccccc1 3.45%
Nc1ncnc2c1ncn2[C@@H]1O[C@H](C(=O)N2CCSC2)[C@@H](O)[C@H]1O -26.3%
Cc1cccc(C)c1NC(=O)CCCSc1nnc(-c2ccco2)n1-c1ccccc1 -8.78%
CC1=C(C(=O)N2CCOCC2)CC(CC(=O)NCCCN(C)C)C(=O)N1Cc1ccc(C(C)(C)C)cc1 (centres undefined) 35.5%
COc1ccc(C(CNC(=O)c2ccc(NS(=O)(=O)c3ccc(F)c(C)c3)cc2)N(C)C)cc1 (centres undefined) -15.4%
COc1cccc(CC2(CO)CCCN(Cc3ccc(OC(F)F)cc3)C2)c1 (centres undefined) 8.8%
Cc1ccc(NC(=O)CCC(=O)N/N=C/c2ccco2)c(C)c1 16.8%
COC(=O)[C@H]1C[C@H](OC(=O)NCc2ccccc2)[C@@]2(O)CN(S(=O)(=O)c3ccc(C)cc3)CC2[C@H]1C(=O)OC (some centres undefined) -0.452%
CCCCCc1c(-c2cccc(Br)c2)ncn1CCc1ccccc1OC 19.8%

Max response, negative = inhibition, active:
O=C1c2ccccc2C(=O)c2c1cccc2N1CCN(Cc2ccccc2)CC1 -83%
Cc1ccccc1C(OCC(O)CN1CCCCC1CCO)c1ccccc1 (centres undefined) -53.3%
COc1cc(C(CCN2CCN(c3ccccc3)CC2)c2c(OC)cc(OC)c3ccc(=O)oc23)cc(OC)c1OC (centres undefined) -84.7%
CCNC(=O)c1cc2c(c(-c3cccc(-c4cncnc4)c3)n1)[C@H](CCO)N(C(C)=O)C2 -53.7%
Cc1cc2cc3c(cc2nc1SCC(=O)Nc1c(C)cccc1C)CCC3 -74.6%
O=C(OCc1ccccc1)N1CCC2CC1c1ccc(-c3ccc4c(c3)OCO4)cc12 (centres undefined) -78.9%
COc1cccc(CC2(CO)CCCN(Cc3nc(-c4cccs4)oc3C)C2)c1 (centres undefined) -116%
COc1ccc(S(=O)(=O)N2CCOCC2)c(C)c1C -69.1%
O=C1C(Cl)=C(Oc2ccccc2)C(=O)c2ccccc21 -90.6%
N=C(N)SCc1cccc2ccccc12 -51.3%
Cc1ccc(NC(=O)N2CCSc3ccccc32)cc1 -50.5%
CC(=O)NC1C(OCc2ccccc2)OC(COC(C)=O)C(OC(C)=O)C1OC(C)=O (centres undefined) -50.8%
Cc1cccc2c1-c1sc(C(=O)NCCCN3CCc4ccccc4C3)cc1CO2 -63.3%
O=C(Nc1ccc2c(c1)OCCO2)C(C1CC1)N1CCC(Cc2ccccc2)CC1 (centres undefined) -73.1%
COc1ccc(S(=O)(=O)/N=C2\C=C(NS(=O)(=O)c3ccccc3)C(=O)c3ccccc32)cc1 -59.6%
COc1ccc(C)cc1N(C(=O)Cn1nnc(-c2ccc(C)o2)n1)C(C(=O)NC1CCCC1)c1ccncc1 (centres undefined) -57.8%
COc1ccc(C(CNC(=O)c2cc3c(s2)CCCC3)N2CCOCC2)cc1 (centres undefined) -51.3%
O=C(Nc1ccccc1Cl)/C(Cl)=C(\Cl)S(=O)c1ccccc1 (centres undefined) -94.9%
Cc1ccc(N2C(=O)CC(NCc3ccc4c(c3)OCO4)C2=O)cc1Cl (centres undefined) -53.6%
